Active and inactive are the calls of the source. A call without a number means that no potency is given here. Calls come from the whole dose curve; as a rule, active = well fitted activation curve with a large enough effect; inconclusive = small, poorly fitted or top-dose-only effect; inactive = flat fitted curve, though single readings scatter.
Test: Cellular Toxicity (caspase-3) HepG2 (AID 654);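 for caspase-3 activation: cells exposed to compound for 16 hours before reading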
Details: HepG2 caspase-3 activation, luminescence; series mostly up to 92.2 µM
Text: NIH Chemical Genomics Center [NCGC]
NIH Molecular Libraries Screening Centers Network [MLSCN]
National Institutes of Environmental Health Sciences [NIEHS]
National Toxicology Program [NTP]
We have developed a 1536-well cell-based assay for quantitative high throughput screening (qHTS) against a number of cell lines to determine in vitro caspase 3/7 of small molecules. This particular assay uses the HepG2 cell line which is derived from human hepatocellular carcinoma.
NCGC Assay Protocol Summary:
The Caspase-Glo 3/7 assay (Promega) is a homogeneous method to measure caspase-3 and caspase-7 activities in cultured cells. The quantitation of caspase 3/7 activity is based on the cleavage of a peptide-aminoluciferin substrate. After caspase cleaves the substrate the free aminoluciferin is liberated and serves as the substrate of luciferase, which generates the light. The luminescent signal is proportional to amount of caspase 3/7 activity present.
Using the Caspase-Glo 3/7 assay, the amount of caspase 3/7 activity was measured in the HepG2 cell line with complete culture medium following compound treatment for 16 hours. The assay was performed in opaque white 1536-well plates. In the screen, tamoxifen and doxorubicin were used as positive controls. Library compounds were measured for their ability to cause the activation of caspase 3/7 in the cell line, as reflected by an increase in luminescence signal, in a concentration-dependent manner. Data were normalized to the controls for basal activity (DMSO only) and 100% stimulation (100 uM tamoxifen). AC50 values were determined from concentration-response data modeled with the standard Hill equation.
qHTS protocol for caspase 3/7 assay in HepG2 cells
[Step] [Parameter] [Value] [Description]
1. Reagent; 5 uL; 1500 HepG2 cells/well
2. Time; 5 hr; 37 °C incubation
4. Controls; 23 nL; Tamoxifen 0.23 uM to 100 uM & Doxorubicin 7.0 pM to 100 uM
5. Time; 16 hr; 37 °C incubation
6. Reagent; 5 uL; Caspase-Glo 3/7 reagent
7. Time; 20 min; Room Temperature
8. Detection; Luminescence; Viewlux plate reader
Keywords: caspase 3/7, apoptosis, HepG2 cell line, luminescence, NTPHTS, NTPHTS_NCGC, NIEHS, EPA, DSSTox, MLSMR, MLSCN, NIH Roadmap, qHTS, NCGC
Potency is the fitted concentration of half-maximal effect.

Structure (SMILES) | Potency
CC(C)(C)C(=O)C1C(=O)c2ccccc2C1=O | inactive
CCCC(=O)OC(=O)CCC | inactive
O=c1[nH]ncc2ccccc12 | inactive
OCC(CO)(CBr)CBr | inactive
O=C(O)/C=C/c1ccc(/C=C/C(=O)O)cc1 | inactive
COc1ccc(C(=O)Nc2ccccc2)cc1[N+](=O)[O-] | inactive
C1CCCNCC1 | inactive
CC(C)COC(=O)COc1cc(Cl)c(Cl)cc1Cl | inactive
O=[N+]([O-])c1cccc(I)c1 | inactive
Nc1cc([N+](=O)[O-])ccc1O | inactive
C[Si](C)(C)Cl | inactive
CC(CCC(=O)O)(c1ccc(O)cc1)c1ccc(O)cc1 | inactive
Oc1ccc2c(c1)OCO2 | inactive
Cc1ccc(S(N)(=O)=O)cc1 | inactive
O=C1c2ccccc2C(=O)C1(O)O | inactive
Brc1cc(Br)c(Oc2cc(Br)c(Br)cc2Br)cc1Br | inactive
CCCCCCc1ccc(-c2ccc(C#N)cc2)cc1 | inactive
CC(=O)OC1CC(C)OC(C)O1 (stereo not given) | inactive
O=Nc1ccc(Nc2ccccc2)cc1 | inactive
CC1=C(/C=C/C(C)=C/C=C/C(C)=C/C=O)C(C)(C)CCC1 | 63.1 µM (active)

Structure (SMILES) | Potency
O=C(O)c1cc(N=Nc2ccc([N+](=O)[O-])cc2)ccc1O | inactive
O=C=Nc1ccc(Cl)c(Cl)c1 | inactive
CC(=O)c1ccc(Cl)c(Cl)c1Cl | inactive
CCOC(=O)C1OC1c1ccccc1 (stereo not given) | inactive
Oc1cc2c(cc1O)[C@H]1c3ccc(O)c(O)c3OC[C@@]1(O)C2 | inactive
CCCCNCC | inactive
CC(=O)CC(=O)Nc1ccccc1 | inactive
CC(=O)OCc1ccc2c(c1)OCO2 | inactive
CCNC(=S)NCC | inactive
c1ccc(Nc2cccc3ccccc23)cc1 | inactive
C=Cc1cccc(C)c1 | inactive
S=C(NC1CCCCC1)NC1CCCCC1 | inactive
c1ccc(SCCSc2ccccc2)cc1 | inactive
CCc1ccc(C(c2ccc(CC)cc2)C(Cl)Cl)cc1 | inactive
Oc1cc(Cl)cc(Cl)c1Cl | inactive
COc1ccc([N+](=O)[O-])cc1N | inactive
Nc1ccc2c(c1)C(=O)c1ccccc1C2=O | inactive
Cc1c2ccccc2c(C)c2c1ccc1ccccc12 | inactive
O=[N+]([O-])c1ccccc1Nc1ccccc1 | inactive
c1ccc(CSCc2ccccc2)cc1 | inactive
